The supplement of paper PMC10849652
About 8,800 targets were measured; listed, in parts, are those with a hit and a random draw of the rest. About 0.5% of all pairs of compound and target were hits. A number with no mark means an inactive call.

Columns and labels:
Assay in all cases: log2 fold change, soluble protein after heating vs DMSO (PISA); higher = thermal stabilisation; K562 lysate, 10 uM; active = over 0.2 and 3.5 SD of the protein, either way, in both replicates (recomputed)
erlotinib = compound: C#Cc1cccc(Nc2ncnc3cc(OCCOC)c(OCCOC)cc23)c1 [erlotinib]
Outline: (§1)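 Soluble protein was defined as the supernatant remaining after 21,000xg for 90 min, following pooling of heated aliquots and adjustment to 0.5% NP-40 at 4°C. Before that, crude K562 extract at 1 mg/mL protein in PBS pH 7.4 with 1 mM MgCl2 was treated with 10 μM compound for 30 min and heated for 3 min across 48°C-58°C. Quantification used TMTpro 16plex LC-MS/MS with channel sums equalised, and values are log-two fold changes in thermal stability relative to solvent controls from duplicates.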

[1] = compound: C/C(=N\NC(=O)C1=CC(=CC=C1)S(=O)(=O)N2CCOCC2)/C3=C(C=CC(=C3)Cl)O
Outline: as §1

[2] = compound: C1=CC(=CC=C1C2=NC3=C(N2)C=C(C=C3)C(=O)N)OC4=CC=C(C=C4)Cl
Outline: as §1

[3] = compound: C1=CC2=C(C=CC(=C2)/C=C\3/C(=O)NC(=NCC4=CC=CS4)S3)N=C1
Outline: as §1

[4] = compound: C1=CC2=NC=CN=C2C=C1/C=C/3\C(=O)NC(=O)S3
Outline: as §1

[5] = compound: C1=CC=C(C=C1)C2=NC(=C(N2)C3=CC=NC=C3)C4=CC(=C(C=C4)Cl)O
Outline: as §1

[6] = compound: C1=CC=C2C(=C1)C3=NNC4=CC=CC(=C43)C2=O
Outline: as §1

[7] = compound: C1CCN(C1)C(=O)NC2=CC=CC(=C2)NC3=NC=C(C(=N3)NCCC4=CN=CN4)Br
Outline: as §1

[8] = compound: C1CN(CCC1(CC2=CC=C(C=C2)Cl)N)C3=NC=NC4=C3C=CN4
Outline: as §1

IRAK-1-4 Inhibitor I = compound: C1COCCN1CCN2C3=CC=CC=C3N=C2NC(=O)C4=CC(=CC=C4)[N+](=O)[O-] [IRAK-1-4 Inhibitor I]
Outline: as §1

ibrutinib = compound: C=CC(=O)N1CCC[C@@H](n2nc(-c3ccc(Oc4ccccc4)cc3)c3c(N)ncnc32)C1 [ibrutinib]
Outline: as §1

[9] = compound: CC(=O)c1cnc2ccc(-c3cc(Cl)c(O)c(Cl)c3)nc2c1N[C@H]1CC[C@H](CN(C)C)CC1
Outline: as §1

ralimetinib = compound: CC(C)(C)Cn1c(N)nc2ccc(-c3[nH]c(C(C)(C)C)nc3-c3ccc(F)cc3)nc21 [ralimetinib]
Outline: as §1

[10] = compound: CC(C)(O)CC(=O)NCCn1ccc2ncnc(Nc3ccc(Oc4cccc(C(F)(F)F)c4)c(Cl)c3)c21
Outline: as §1

[11] = compound: CC(C)C1=C2N=C(C=C(N2N=C1)NCC3=CC=CC=C3)NCCCCCCN
Outline: as §1

[12] = compound: CC1=C(C(CC(=O)N1)C2=CC=C(C=C2)C(F)(F)F)C(=O)NC3=C(C=C4C(=C3)C=NN4)F
Outline: as §1

[13] = compound: CC1=C(C2=C(C=C1)C(=O)C3=CC=CC=C3N2CCCN)C
Outline: as §1

[14] = compound: CC1=C(C=C(C=C1)NC(=O)C2=CC(=CC=C2)C(C)(C)C#N)NC3=CC4=C(C=C3)N=CN(C4=O)C
Outline: as §1

[15] = compound: CC1=C(C=C(C=C1)NC(=O)C2=CC(=CC=C2)N(C)C)NC(=O)C3=CC=C(C=C3)O
Outline: as §1

[16] = compound: CC1=CC=C(C=C1)SC2=C3C=C(SC3=CN=C2)C(=O)N
Outline: as §1

UniProt P48426, sequence (P48426 whole entry, looked up): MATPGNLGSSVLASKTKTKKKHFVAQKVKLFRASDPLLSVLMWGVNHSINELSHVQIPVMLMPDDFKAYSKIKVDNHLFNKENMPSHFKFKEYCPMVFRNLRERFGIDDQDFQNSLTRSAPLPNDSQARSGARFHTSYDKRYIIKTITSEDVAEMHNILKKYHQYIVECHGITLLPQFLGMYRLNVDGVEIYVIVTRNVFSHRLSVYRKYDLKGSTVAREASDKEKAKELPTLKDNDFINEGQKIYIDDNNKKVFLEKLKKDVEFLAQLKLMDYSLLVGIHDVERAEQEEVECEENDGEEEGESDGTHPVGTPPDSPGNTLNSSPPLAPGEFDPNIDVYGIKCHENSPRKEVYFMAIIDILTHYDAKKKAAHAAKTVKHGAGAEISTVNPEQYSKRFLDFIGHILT
UniProt P41219, sequence (P41219 whole entry, looked up): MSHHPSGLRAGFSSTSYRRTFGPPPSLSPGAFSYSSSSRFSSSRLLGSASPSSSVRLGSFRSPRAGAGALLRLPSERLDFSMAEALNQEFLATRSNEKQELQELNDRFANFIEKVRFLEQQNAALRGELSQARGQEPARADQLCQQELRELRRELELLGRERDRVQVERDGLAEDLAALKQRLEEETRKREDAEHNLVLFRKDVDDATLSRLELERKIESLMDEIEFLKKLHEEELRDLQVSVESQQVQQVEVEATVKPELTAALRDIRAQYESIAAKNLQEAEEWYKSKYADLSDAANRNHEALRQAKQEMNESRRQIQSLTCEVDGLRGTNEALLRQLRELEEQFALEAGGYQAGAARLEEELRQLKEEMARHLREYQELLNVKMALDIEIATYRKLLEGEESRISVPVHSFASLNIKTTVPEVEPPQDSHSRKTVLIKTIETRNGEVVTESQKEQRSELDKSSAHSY
UniProt P53350, sequence (P53350 whole entry, looked up): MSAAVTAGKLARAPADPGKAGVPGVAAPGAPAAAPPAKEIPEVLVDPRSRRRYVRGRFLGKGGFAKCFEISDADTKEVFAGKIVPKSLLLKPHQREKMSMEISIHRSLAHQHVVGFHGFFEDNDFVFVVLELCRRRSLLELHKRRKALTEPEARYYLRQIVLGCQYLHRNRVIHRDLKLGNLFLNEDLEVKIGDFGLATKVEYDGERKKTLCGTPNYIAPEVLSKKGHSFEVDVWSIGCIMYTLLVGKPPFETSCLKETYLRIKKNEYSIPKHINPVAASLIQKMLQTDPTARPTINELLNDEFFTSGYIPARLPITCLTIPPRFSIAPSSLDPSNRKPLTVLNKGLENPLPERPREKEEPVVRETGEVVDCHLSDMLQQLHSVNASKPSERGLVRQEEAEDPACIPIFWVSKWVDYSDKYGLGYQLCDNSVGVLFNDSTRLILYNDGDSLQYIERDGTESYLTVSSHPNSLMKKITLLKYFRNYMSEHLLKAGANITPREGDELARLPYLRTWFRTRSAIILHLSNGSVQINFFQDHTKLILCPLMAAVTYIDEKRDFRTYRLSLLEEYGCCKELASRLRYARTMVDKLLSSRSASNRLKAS
UniProt Q9H4Z3, sequence (Q9H4Z3 whole entry, looked up): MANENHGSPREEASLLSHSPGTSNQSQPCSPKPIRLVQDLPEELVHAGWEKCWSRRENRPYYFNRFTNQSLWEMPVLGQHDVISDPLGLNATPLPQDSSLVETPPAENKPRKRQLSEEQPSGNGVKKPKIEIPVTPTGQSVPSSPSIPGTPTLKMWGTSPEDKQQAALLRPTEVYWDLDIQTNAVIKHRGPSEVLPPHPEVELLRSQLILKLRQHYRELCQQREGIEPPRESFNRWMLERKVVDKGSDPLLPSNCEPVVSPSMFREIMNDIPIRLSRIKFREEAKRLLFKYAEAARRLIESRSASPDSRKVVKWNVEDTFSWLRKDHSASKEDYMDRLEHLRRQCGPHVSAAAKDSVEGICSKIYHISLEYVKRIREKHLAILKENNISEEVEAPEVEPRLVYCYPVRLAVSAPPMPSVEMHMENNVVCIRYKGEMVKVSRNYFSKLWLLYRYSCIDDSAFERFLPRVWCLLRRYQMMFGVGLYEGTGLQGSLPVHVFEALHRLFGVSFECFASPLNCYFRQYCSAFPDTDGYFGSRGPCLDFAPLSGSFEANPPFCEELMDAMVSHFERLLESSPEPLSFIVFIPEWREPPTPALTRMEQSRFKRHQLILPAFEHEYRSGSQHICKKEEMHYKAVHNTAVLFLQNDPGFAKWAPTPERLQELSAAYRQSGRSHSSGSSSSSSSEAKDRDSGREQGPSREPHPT
UniProt Q9UBV8, sequence (Q9UBV8 whole entry, looked up): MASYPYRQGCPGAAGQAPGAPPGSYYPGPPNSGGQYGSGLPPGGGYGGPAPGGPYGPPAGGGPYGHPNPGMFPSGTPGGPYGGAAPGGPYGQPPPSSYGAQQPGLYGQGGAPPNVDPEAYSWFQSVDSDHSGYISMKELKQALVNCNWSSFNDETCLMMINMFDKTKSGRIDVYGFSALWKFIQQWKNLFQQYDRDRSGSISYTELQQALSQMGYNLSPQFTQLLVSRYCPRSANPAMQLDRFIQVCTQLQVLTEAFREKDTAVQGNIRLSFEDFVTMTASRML
UniProt Q05397, sequence (Q05397 whole entry, looked up): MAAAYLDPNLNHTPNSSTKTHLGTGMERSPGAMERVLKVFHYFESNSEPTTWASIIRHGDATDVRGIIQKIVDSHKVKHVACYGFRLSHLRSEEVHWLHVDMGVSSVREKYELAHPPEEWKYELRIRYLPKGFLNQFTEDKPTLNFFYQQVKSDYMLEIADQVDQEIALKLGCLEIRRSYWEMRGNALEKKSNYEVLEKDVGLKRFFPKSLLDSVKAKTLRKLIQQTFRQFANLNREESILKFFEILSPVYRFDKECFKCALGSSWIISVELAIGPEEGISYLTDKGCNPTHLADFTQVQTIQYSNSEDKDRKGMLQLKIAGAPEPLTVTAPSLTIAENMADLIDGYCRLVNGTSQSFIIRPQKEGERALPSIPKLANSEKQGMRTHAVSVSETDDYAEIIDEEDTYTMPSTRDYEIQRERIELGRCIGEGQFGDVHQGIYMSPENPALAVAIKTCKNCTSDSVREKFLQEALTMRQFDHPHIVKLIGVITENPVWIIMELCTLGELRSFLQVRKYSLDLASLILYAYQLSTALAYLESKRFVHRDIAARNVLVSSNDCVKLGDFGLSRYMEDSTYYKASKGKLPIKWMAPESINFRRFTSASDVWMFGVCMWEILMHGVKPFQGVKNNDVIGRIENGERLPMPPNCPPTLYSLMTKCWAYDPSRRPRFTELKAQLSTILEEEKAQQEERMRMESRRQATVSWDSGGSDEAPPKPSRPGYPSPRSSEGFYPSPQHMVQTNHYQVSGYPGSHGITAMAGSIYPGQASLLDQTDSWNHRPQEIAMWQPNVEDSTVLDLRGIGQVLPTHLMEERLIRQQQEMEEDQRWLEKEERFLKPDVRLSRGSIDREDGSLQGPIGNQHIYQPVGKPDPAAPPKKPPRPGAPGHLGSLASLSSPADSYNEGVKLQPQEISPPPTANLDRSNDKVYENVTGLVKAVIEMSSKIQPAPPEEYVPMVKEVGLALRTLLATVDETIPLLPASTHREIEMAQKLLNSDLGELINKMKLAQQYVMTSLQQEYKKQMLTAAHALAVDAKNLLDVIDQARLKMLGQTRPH
UniProt P09884, sequence (P09884 whole entry, looked up): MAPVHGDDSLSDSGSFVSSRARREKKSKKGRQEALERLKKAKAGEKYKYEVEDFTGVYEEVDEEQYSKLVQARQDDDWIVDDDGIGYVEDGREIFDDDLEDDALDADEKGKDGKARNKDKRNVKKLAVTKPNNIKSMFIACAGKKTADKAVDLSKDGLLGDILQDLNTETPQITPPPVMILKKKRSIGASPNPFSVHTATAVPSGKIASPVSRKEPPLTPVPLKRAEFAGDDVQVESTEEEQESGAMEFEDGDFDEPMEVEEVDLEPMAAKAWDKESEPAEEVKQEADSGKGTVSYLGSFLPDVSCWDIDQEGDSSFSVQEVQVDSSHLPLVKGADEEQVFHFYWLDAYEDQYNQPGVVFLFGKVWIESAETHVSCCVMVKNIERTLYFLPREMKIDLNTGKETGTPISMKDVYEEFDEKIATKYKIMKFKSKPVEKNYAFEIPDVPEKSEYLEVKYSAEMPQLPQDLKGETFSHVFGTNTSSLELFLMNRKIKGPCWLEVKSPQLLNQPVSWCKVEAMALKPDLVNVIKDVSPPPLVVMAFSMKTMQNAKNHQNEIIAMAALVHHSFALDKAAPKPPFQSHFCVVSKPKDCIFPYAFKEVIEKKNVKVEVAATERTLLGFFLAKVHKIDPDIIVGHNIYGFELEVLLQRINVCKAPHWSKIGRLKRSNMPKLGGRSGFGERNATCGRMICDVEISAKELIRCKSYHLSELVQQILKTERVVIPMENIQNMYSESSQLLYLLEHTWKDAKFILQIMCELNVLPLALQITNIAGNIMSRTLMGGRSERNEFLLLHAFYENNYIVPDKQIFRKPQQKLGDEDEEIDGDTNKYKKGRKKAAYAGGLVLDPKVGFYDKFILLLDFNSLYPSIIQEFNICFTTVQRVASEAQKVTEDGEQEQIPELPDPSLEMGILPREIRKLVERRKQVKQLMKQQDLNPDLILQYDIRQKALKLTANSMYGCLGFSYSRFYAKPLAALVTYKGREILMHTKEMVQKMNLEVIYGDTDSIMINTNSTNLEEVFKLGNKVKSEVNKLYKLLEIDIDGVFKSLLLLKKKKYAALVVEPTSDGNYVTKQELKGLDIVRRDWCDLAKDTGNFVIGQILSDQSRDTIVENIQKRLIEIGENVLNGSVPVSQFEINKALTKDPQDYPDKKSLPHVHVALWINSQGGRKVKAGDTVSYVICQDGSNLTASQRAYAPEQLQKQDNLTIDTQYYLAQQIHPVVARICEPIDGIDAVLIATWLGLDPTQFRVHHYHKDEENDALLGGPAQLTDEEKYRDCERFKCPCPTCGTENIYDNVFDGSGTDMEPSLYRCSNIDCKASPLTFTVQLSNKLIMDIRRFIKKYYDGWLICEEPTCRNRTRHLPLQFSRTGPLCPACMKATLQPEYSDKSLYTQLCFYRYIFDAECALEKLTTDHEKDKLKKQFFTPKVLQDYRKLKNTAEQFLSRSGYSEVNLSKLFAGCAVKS

| Target | log2 fold change (erlotinib) | log2 fold change [1] | log2 fold change [2] | log2 fold change [3] | log2 fold change [4] | log2 fold change [5] | log2 fold change [6] | log2 fold change [7] | log2 fold change [8] | log2 fold change (IRAK-1-4 Inhibitor I) | log2 fold change (ibrutinib) | log2 fold change [9] | log2 fold change (ralimetinib) | log2 fold change [10] | log2 fold change [11] | log2 fold change [12] | log2 fold change [13] | log2 fold change [14] | log2 fold change [15] | log2 fold change [16] |
| --- | --- | --- | --- | --- | --- | --- | --- | --- | --- | --- | --- | --- | --- | --- | --- | --- | --- | --- | --- | --- |
| PRKCA (UniProt P17252) | 0.031 | -0.086 | -0.019 | 0.108 | 0 | 0.044 | -0.088 | -0.037 | 0.044 | 0.005 | 0.015 | 0.366 (active) | -0.012 | 0.069 | 0.032 | -0.015 | -0.094 | -0.002 | 0.033 | -0.045 |
| PTK2B (UniProt Q14289) | 0.024 | -0.012 | 0.001 | -0.012 | -0.053 | 0.027 | 0.066 | 0.067 | -0.068 | 0.077 | 0.014 | 0.073 | -0.04 | -0.072 | -0.005 | -0.039 | -0.001 | -0.049 | 0.013 | -0.022 |
| PCIF1 (UniProt Q9H4Z3) | -0.011 | 0.067 | -0.008 | 0.042 | 0.102 | -0.015 | 0.014 | -0.011 | -0.033 | -0.041 | 0.019 | 0.019 | 0.091 | 0.017 | 0 | 0.002 | 0.037 | -0.033 | 0.025 | -0.029 |
| PRPH isoform 2 (UniProt P41219) | -0.007 | 0.042 | -0.025 | -0.032 | 0.066 | -0.001 | -0.114 | 0.072 | -0.005 | -0.011 | -0.099 | 0.054 | 0.009 | 0.067 | 0.074 | 0.002 | 0.007 | -0.064 | 0.023 | -0.011 |
| PRIM2 (UniProt P49643) | 0.05 | -0.12 | 0.032 | 0.007 | -0.006 | 0.011 | 0.005 | -0.016 | 0.017 | 0.027 | 0.067 | -0.05 | 0.041 | -0.025 | -0.001 | 0.015 | -0.043 | 0.028 | 0.054 | 0.009 |
| PIP4K2A (UniProt P48426) | -0.04 | -0.239 (active) | 0.032 | 0.001 | 0.225 | 0.135 | 0.105 | 0.103 | -0.006 | -0.007 | -0.052 | 0.086 | 0.032 | -0.053 | -0.043 | -0.017 | -0.019 | -0.002 | -0.028 | -0.026 |
| PFKFB4 (UniProt Q16877) | 0.02 | 0.044 | 0.041 | -0.024 | -0.031 | 0.096 | -0.083 | -0.003 | 0.067 | -0.023 | 0.022 | -0.005 | 0.1 | -0.032 | -0.004 | – | -0.008 | -0.003 | 0.093 | 0.011 |
| PTK2 (UniProt Q05397) | -0.018 | -0.009 | 0.045 | -0.031 | -0.045 | -0.02 | 0.271 | 0.32 | -0.045 | 0.22 | 0.085 | 0.188 | -0.002 | 0.044 | -0.015 | -0.024 | 0.011 | -0.054 | -0.007 | -0.128 |
| PEF1 (UniProt Q9UBV8) | -0.01 | 0.012 | -0.014 | -0.001 | -0.039 | -0.012 | -0.021 | -0.016 | 0.056 | 0.025 | 0.009 | -0.021 | -0.034 | -0.036 | -0.029 | -0.025 | -0.004 | 0.021 | 0.01 | -0.01 |
| PRKD3 (UniProt O94806) | -0.041 | 0.105 | -0.123 | -0.145 | 0.039 | 0.115 | 0.123 | -0.163 | -0.115 | 0.053 | -0.112 | 0.054 | -0.164 | -0.052 | 0.03 | 0.039 | – | -0.068 | -0.022 | -0.077 |
| PPM1H (UniProt Q9ULR3) | -0.048 | -0.045 | 0.25 (active) | 0.021 | -0.049 | 0.009 | 0.011 | -0.039 | 0.101 | 0.037 | 0.058 | -0.032 | -0.008 | -0.035 | 0.019 | – | -0.028 | 0.048 | -0.007 | 0.02 |
| PGPEP1 (UniProt Q9NXJ5) | -0.003 | 0.102 | -0.053 | -0.046 | 0.013 | 0.014 | -0.018 | -0.059 | 0.001 | -0.003 | -0.051 | 0.02 | -0.013 | 0.013 | 0.043 | -0.078 | 0.015 | 0.123 | -0.034 | -0.053 |
| PLK1 (UniProt P53350) | 0.006 | -0.032 | -0.013 | 0.077 | -0.092 | 0 | -0.147 | -0.069 | 0.143 | -0.141 | -0.004 | 0.069 | 0.009 | 0.015 | 0.068 | 0.022 | -0.019 | 0.032 | 0.036 | -0.014 |
| PPOX (UniProt P50336) | -0.044 | 0.532 (active) | 0 | -0.015 | -0.04 | 0.025 | 0.014 | 0 | -0.041 | -0.016 | 0.067 | -0.008 | 0.001 | 0.091 | 0.301 | -0.022 | -0.138 | 0.105 | 0.006 | 0.012 |
| PYURF (UniProt Q96I23) | -0.019 | 0.113 | 0.117 | 0.056 | 0.087 | -0.09 | -0.108 | 0.035 | 0.07 | -0.086 | 0.189 | -0.026 | -0.005 | 0.079 | 0.016 | 0.058 | -0.05 | 0.084 | 0.012 | -0.026 |
| POLA1 (UniProt P09884) | 0.009 | -0.039 | -0.02 | -0.015 | -0.036 | 0.084 | -0.005 | -0.034 | 0.015 | -0.003 | 0 | -0.013 | -0.032 | 0.003 | 0.001 | 0.007 | -0.001 | 0.02 | 0.022 | -0.016 |
